Compound activity (PubChem)
Many of the other results were omitted from the sample, so hits are more common in it than they were.
IL-1B inflam inh: qHTS for Inhibitors of Inflammasome Signaling: IL-1-beta AlphaLISA Primary Screen; THP-1 LPS/ATP IL-1B secretion, AlphaLISA, 16 h; hits give low values; activity change, % at 57.5 µM; 360,000 compounds, 4.7% hits; in the data active = activity change below about -50%; inconclusive = mostly about -30% to -49%
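THP-1 cells pretreated 1 hr with compounds (up to 57.5 uM final), then stimulated with LPS (250 ng/mL final) plus ATP (1.25 mM final); secreted IL-1B measured by AlphaLISA after 16 hr, decreased signal indicating inhibition.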
HT1080-NT tox: qHTS for induction of synthetic lethality in tumor cells producing 2HG: qHTS for the HT-1080-NT fibrosarcoma cell line; HT-1080-NT fibrosarcoma viability, CellTiter-Glo ATP luminescence, 48 h; Potency, µM (doses to about 46.1 µM), without a hit: at the top dose activity, negative = less viability, hits mostly cytotoxic; 360,000 compounds, 1.6% hits; AID 686970, 2013;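 also: NT is the 2HG producing partner of a matched IDH1 knockdown line; potency is read from the fitted curve at half-maximal effect; 0% = DMSO-treated cells and -100% = media-only wells without cells; nearly all actives have a fitted effect of over 55% in size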
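750 cells/well, RPMI + 5% FBS; 2 h settle, compound pin-transfer, 48 h at 37 degrees C. CellTiter-Glo 10 min RT, luminescence. Normalized to DMSO and media-only wells.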
TDP1 cell noCPT: qHTS for Inhibitors of human tyrosyl-DNA phosphodiesterase 1 (TDP1): qHTS in cells in absence of CPT | DT40 Tdp1-/- hTDP1 cells, no CPT, ATP luminescence, 48 h | Potency, µM (highest dose often 46.2 µM), for inactives: at the top dose activity change, negative = growth inhibition, usual class: inhibitors | 420,000 compounds, 15% hits | AID 686978, 2013; also: potency is read from the fitted curve at half-maximal effect; nearly all actives have a fitted effect of over 55% in size
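Growth kinetics read by CellTiter-Glo luminescence after ≥48 hr at 37 °C. Cells: DT40 Tdp1-/- stably carrying human TDP1, 400 per well, compound exposure in the absence of CPT (DMSO vehicle).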
12-LOX inh: Primary qHTS assay for inhibitors of human arachidonate 12S-lipoxygenase (ALOX12): Round 2; purified 12hLO, xylenol orange hydroperoxide absorbance; Potency, µM (titrated, usually from 108 µM), inactives show at the top dose activity change, negative = inhibition, actives largely listed as inhibitors; 580,000 compounds, 1.1% hits; AID 1671190, 2021; also: potency is read from the fitted curve at half-maximal effect
Target sequence (P18054 whole entry, looked up): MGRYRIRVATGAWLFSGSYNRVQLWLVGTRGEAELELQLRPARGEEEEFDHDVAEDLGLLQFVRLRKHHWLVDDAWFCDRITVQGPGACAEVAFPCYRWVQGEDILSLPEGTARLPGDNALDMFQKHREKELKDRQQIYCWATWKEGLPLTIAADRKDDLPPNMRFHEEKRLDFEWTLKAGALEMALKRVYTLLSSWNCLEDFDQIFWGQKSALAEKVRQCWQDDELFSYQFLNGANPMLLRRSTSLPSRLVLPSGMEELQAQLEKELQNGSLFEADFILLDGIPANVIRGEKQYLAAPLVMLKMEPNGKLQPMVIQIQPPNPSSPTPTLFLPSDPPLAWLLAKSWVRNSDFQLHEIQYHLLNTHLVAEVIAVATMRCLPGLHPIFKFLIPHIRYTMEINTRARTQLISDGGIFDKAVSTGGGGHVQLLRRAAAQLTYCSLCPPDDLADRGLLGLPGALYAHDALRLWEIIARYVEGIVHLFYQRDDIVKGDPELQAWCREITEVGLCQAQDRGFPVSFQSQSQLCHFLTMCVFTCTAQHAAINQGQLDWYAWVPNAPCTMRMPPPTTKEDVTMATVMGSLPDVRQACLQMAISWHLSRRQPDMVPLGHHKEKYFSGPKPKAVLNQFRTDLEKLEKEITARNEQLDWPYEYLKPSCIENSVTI
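Hydroperoxide product was detected by ferrous iron/xylenol orange as the 573 to 405 nm absorbance ratio. Arachidonic acid at 40 uM (final) was turned over for 30 min at room temperature by 150 nM human 12hLO, pH 7.0 Hepes buffer, after 15 min compound preincubation.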
HT1080 IDH1KD tx: qHTS for induction of synthetic lethality in tumor cells producing 2HG: qHTS for the HT-1080-IDH1KD cell line; HT-1080 IDH1 knockdown viability, ATP luminescence, 48 h; Potency, µM (titrated, usually from 46.1 µM), inactives show at the top dose activity, negative = toxicity, most hits filed as cytotoxic; 360,000 compounds, 2% hits; AID 686971, 2013;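 also: potency is read from the fitted curve at half-maximal effect; 0% = DMSO wells and -100% = cell-free medium wells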
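In this qHTS, HT-1080 cells depleted of IDH1 are exposed for 48 h at 37 °C to compound titrations. Toxicity is scored from CellTiter-Glo luminescence, with DMSO as full viability and medium alone as none.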
TDP1 cell CPT: qHTS for Inhibitors of human tyrosyl-DNA phosphodiesterase 1 (TDP1): qHTS in cells in presence of CPT; chicken DT40 Tdp1-/-;hTDP1 cells + 20 nM CPT, ATP luminescence, 48 h; Potency, µM (highest dose often 46.2 µM), inactives show at the highest dose activity change, negative = growth inhibition, hits mostly inhibitors; 420,000 compounds, 12% hits; AID 686979, 2013; also: potency is read from the fitted curve at half-maximal effect; nearly all actives have a fitted effect of over 55% in size
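Chicken DT40 Tdp1-/- cells stably complemented with human TDP1 were seeded at 400 cells/well in medium containing 20 nM camptothecin, exposed to pin-transferred compounds, and grown at 37 °C for at least 48 hr. Viability was read as ATP luminescence.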
* hit, by the source's call; ? = inconclusive; / = no result shown; [ ] = remark or other dose. Unless noted, calls follow the shape of the dose curve; as a rule, active = well fitted curve in the direction sought with a large enough effect; inconclusive = small, poorly fitted or top-dose-only effect, or another doubt; inactive = no such curve, though single readings can be large; an effect the other way counts as inactive or inconclusive. Unless noted, % is scaled to controls: 0 for no effect and ±100 for the full control effect.

SMILES | IL-1B inflam inh | HT1080-NT tox | TDP1 cell noCPT | 12-LOX inh | HT1080 IDH1KD tx | TDP1 cell CPT
Cc1cc(N2CCN(S(=O)(=O)c3ccccc3)CC2)c2ccccc2n1 | -15.3 | ? | 18.4µM* | 0.1% | ? | 16.4µM*
Cc1ccc(/C=C2/SC(=S)N(CCC(=O)N3CCN(C)CC3)C2=O)cc1 | -25.9 | -0.5% | 18.4µM* | -8.0% | -17.5% | ?
COC(=O)c1c(NC(C)=O)c2cc(NC3CCCC(C)(C)C3)cnc2n1CC1CCCO1 (stereo unspecified) | / | / | / | 11.5% | / | /
N#Cc1ccc(O[C@@H]2COCC[C@H]2NC(=O)CCn2ccc(=O)[nH]c2=O)cc1 | / | / | / | 31.5% | / | /
O=C(COc1cccc2c1CCNC2=O)Nc1ccc(Cl)cc1 | -2.5 | -2.4% | ? | -2.8% | -16.9% | 18.4µM*
COc1cccc(CNC(=O)CCNS(=O)(=O)c2ccc(Br)s2)c1 | 20.2 | -1.4% | ? | 0.0% | 16.9% | ?
COc1ccccc1-c1cncnc1NCCN1CCOCC1 | / | / | 5.17µM* | ? | / | 7.31µM*
CCn1c(=O)c2cc(C(=O)N3CCN(c4cccc(Cl)c4)CC3)sc2c2ccccc21 | / | / | 23.1µM* | 0.0% | / | 14.6µM*
Brc1ccccc1OCCCn1cnc2ccccc21 | -24.7 | -12.2% | -26.4% | -13.1% | -2.4% | ?
Cc1ccc(OCc2nnc(-c3ccccc3)o2)cc1 | / | / | -13.1% | -6.6% | / | -3.3%
COc1ccc(CCNC(=O)C(=O)NCC(c2ccco2)S(=O)(=O)c2cccs2)cc1 (stereo unspecified) | / | / | 13µM* | -18.7% | / | 13µM*
CCOC(=O)c1c(NC(=O)c2cc(C)oc2C)sc(C(=O)Nc2ccc(Cl)cc2)c1C | 5.5 | 0.2% | 5.62µM* | 186.4%[57.4 µM] | 1.1% | 8.91µM*
O=C(Nc1ccccc1)N1Cc2[nH]cnc2C[C@H]1c1nc(-c2ccc3ccccc3c2)no1 | / | / | / | 87.3% | / | /
COC(=O)C1=C(O)C2(C(=O)O)CC(C(=O)OC)=C(O)C(C(=O)O)(C1)C2 | / | -2.1% | 10.3µM* | -38.3% | 2.3% | 2.9%
O=C(NNc1ccc([N+](=O)[O-])cc1)c1ccccc1Cl | -1.3 | -7.5% | -29.9% | -8.0% | -2.7% | -9.2%
COc1ccc(Nc2c(-c3cccc(OC)c3)nc3nc(C)cc(C)n23)cc1 | 15.9 | 15.6% | 20.6µM* | 14.0% | 7.8% | ?
CCN(CC)Cc1ccccc1CNC(=O)c1cc2ccccc2oc1=O | / | / | / | -4.6% | / | /
CC(C)(C)c1ccc(OCc2ccc(C(=O)N3CCOCC3)o2)cc1 | 35.7 | ? | 25.9µM* | 5.7% | ? | ?
COc1ccccc1N1CCN(CC(O)COc2ccc(C)cc2C(C)(C)C)CC1 (stereo unspecified) | / | / | 18.4µM* | ? | / | ?
COCCN(CCOC)Cc1cc(=O)oc2cc(C)c(C)cc12 | -12.1 | -1.2% | ? | 14.1µM* | -1.1% | 9.2%
CC(NC(=O)CC(c1ccccc1)c1cc(Cl)ccc1O)c1ccccc1 (stereo unspecified) | ? | -14.9% | 20.6µM* | -16.9% | ? | 14.6µM*
CCC1=Nc2cc(C(=O)NCCc3ccccc3)ccc2Sc2ccc(Cl)cc21 | / | / | 6.51µM* | ? | / | 8.2µM*
COc1ccc(-c2sc3cc(OC)ccc3c2-c2ccc(OCCN3CCOCC3)cc2)cc1 | 5.6 | ? | ? | -16.2% | -23.2% | ?
Cc1ccc(-c2nc3ncccc3o2)cc1NC(=O)c1ccc(-c2ccc(Cl)cc2)o1 | / | / | 2.7% | -7.4% | / | 3.9%
Cc1csc2nc(CNS(=O)(=O)c3ccc4c(c3)CCCC4)cn12 | 18.6 | 8.0% | 9.2µM* | 28.4% | 7.0% | ?
SMILES | IL-1B inflam inh | HT1080-NT tox | TDP1 cell noCPT | 12-LOX inh | HT1080 IDH1KD tx | TDP1 cell CPT
Cc1ccnc2ncccc12 | / | / | -12.1% | / | / | -25.2%
Cc1cc(NC(=O)COc2cccnc2[N+](=O)[O-])no1 | -9.3 | -2.0% | -15.8% | 11.1% | 7.1% | -1.0%
Cc1cccc(Cn2cc(C(=O)Nc3ccc(F)c(C(F)(F)F)c3)ccc2=O)c1 | / | / | 14.6µM* | -3.6% | / | 23.1µM*
COc1ccc(Cl)cc1Nc1nc2ccc(C)cc2n2cnnc12 | 59.7 | 14.0% | 14.6µM* | 1.9% | 19.1% | 23.1µM*
CCCC1=Nc2cc(C(=O)NCc3ccccc3Cl)ccc2Sc2ccc(Cl)cc21 | / | / | / | 45.3% | / | /
O=S(=O)(c1ccccc1)c1ncc(C(F)(F)F)cc1Cl | -106.4* | ? | 3.66µM* | ? | 16.4µM* | 4.11µM*
CN(C)C[C@@H]1CN(c2ncccn2)C[C@H]1NC(=O)Cc1ccccc1F | / | / | / | 39.5% | / | /
Cc1ccc(C(=O)N2CCC[C@@H]2C(=O)N2CCC[C@H]2C(=O)NCc2ccccc2)cc1C | / | / | / | -0.6% | / | /
CC(NC(=O)C1CCN(CCOc2ccc(Cl)cc2)CC1)c1cccc2ccccc12 (stereo unspecified) | ? | ? | ? | 22.4µM* | ? | 16.4µM*
Cc1nnc(SC(C)C(=O)Nc2c(C)n(C)n(-c3ccccc3)c2=O)n1N (stereo unspecified) | 24.2 | 6.6% | 4.0% | -17.5% | -4.9% | -0.4%
CCN(CC)c1nc(C=Cc2ccc(N(C)C)cc2)c2nccnc2n1 | -24.1 | 4.4% | 20.6µM* | ? | 14.2% | 23.1µM*
Cc1nc(N2CCN(C)CC2)ncc1-c1cc(=O)[nH]c(N2CCc3ccccc3C2)n1 | / | / | / | 13.2% | / | /
COc1ccc(CN2CCCC3(CC(c4ccccc4)=NO3)C2)cc1 (stereo unspecified) | / | / | / | -16.6%[6.33 µM] | / | /
COC(=O)[C@]12C[C@H](CC(=O)N3CCOCC3)C(=O)N(CCC3=CCCCC3)C1=C[C@H](COCc1ccccc1)O[C@@H]2C | / | / | / | 10.9% | / | /
CN(CC(=O)NC1(C#N)CCCC1)Cc1ccco1 | / | / | / | -23.3% | / | /
Cc1cc(C)n2nnnc2n1 | 36.7 | 6.0% | 7.9% | 0.0% | 17.8% | 1.5%
COc1ccccc1C(=O)NCC(=O)N/N=C/c1cc(Br)ccc1OC(=O)/C=C\c1ccco1 | 60.5 | ? | ? | -13.6% | -22.7% | ?
CC(NC(=O)C1CCCC1)C(=O)NC(C)(C)C (stereo unspecified) | / | / | / | 53.4% | / | /
